About 83,000 compounds went through this panel and 20% of them were active in at least one assay; those are over-represented in the sample as a whole.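 Plates (96-well) were seeded with cells, treated with compound at one concentration, and incubated for 48 hours before percent growth was determined.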 Unmarked numbers belong to inactive results. The source made the active and inactive calls. Rule for the calls: active = growth percent below 10; inactive = the rest.

Some test systems named below: NCI-H23 lung; NCI-H226 lung; NCI-H322M lung; HOP-62 NSCLC; NCI-H460 lung; HOP-92 NSCLC; NCI-H522 lung; A549/ATCC NSCLC; 786-0 renal; COLO 205 colon; DU-145 prostate; K-562 leukemia; MALME-3M melanoma; MDA-MB-231 breast; RXF 393 renal; SF-268 CNS; SF-295 CNS; SF-539 CNS; UACC-257 melanoma; M14 melanoma.
Assay in all cases: NCI-60 one-dose screen, 48 h (100 = growth as untreated, 0 = no growth, -100 = all killed)
Holding throughout (conditions): 10 µM unless noted

Turning to `Cc1c[n+](Cc2ccc3ccccc3c2)cn1Cc1ccc2ccccc2c1`, the growth in the experiment on NCI-H23 lung was 27.7%; in the experiment with NCI-H226 lung it was 31.8%; in the experiment on NCI-H322M lung it was 65.7%; with HOP-62 NSCLC, 33.2%; in the experiment on NCI-H460 lung it was 21.9%; in the experiment with HOP-92 NSCLC, -20.9% (active). For the same compound, the growth with NCI-H522 lung was -17.9% (active); in the experiment on A549/ATCC NSCLC, 60.5%; in the experiment on 786-0 renal, 41%; in the experiment with COLO 205 colon it was -78.7% (active); with DU-145 prostate, 37.1%; with K-562 leukemia it was 8.82% (active). Moreover, the growth was 0.847% (active) in the experiment with MALME-3M melanoma; -8.23% (active) in the experiment on MDA-MB-231 breast; 2.91% (active) in the experiment on RXF 393 renal; 24.3% in the experiment on SF-268 CNS; 45.5% in the experiment with SF-295 CNS; 33.1% in the experiment with SF-539 CNS. In addition, the growth with UACC-257 melanoma is -26.1% (active); with M14 melanoma, -15.5% (active).
For `CC1CCc2c(C(=O)Nc3ncc(Cc4cccc([N+](=O)[O-])c4)s3)csc2C1` (stereo not given), the growth is 36.6% in the experiment with NCI-H23 lung; 54.1% in the experiment with NCI-H226 lung; 33.1% in the experiment with NCI-H322M lung; 26.8% in the experiment with HOP-62 NSCLC; 11.2% in the experiment with NCI-H460 lung; 58.9% in the experiment with HOP-92 NSCLC. For the same compound, the growth with NCI-H522 lung is 2.96% (active); with A549/ATCC NSCLC it was 34.4%; in the experiment on 786-0 renal, 30.1%; with COLO 205 colon it was 10.8%; in the experiment with DU-145 prostate, 18%; in the experiment on K-562 leukemia it was 23.8%. The growth is 51% in the experiment with MALME-3M melanoma; 23.6% with MDA-MB-231 breast; -24.1% (active) in the experiment on RXF 393 renal; 43.9% in the experiment on SF-268 CNS; 14.3% with SF-295 CNS; -7.87% (active) in the experiment on SF-539 CNS. Moreover, the growth was 52% in the experiment on UACC-257 melanoma and 6.98% (active) in the experiment on M14 melanoma.
Turning to `CCCCCC(/C=N\NC(=S)N/N=C/C(=C/c1ccccc1)CCCCC)=C\c1ccccc1`, the growth in the experiment on NCI-H23 lung is 70.6%; with NCI-H226 lung, 89.8%; with NCI-H322M lung, 61.3%; in the experiment on HOP-62 NSCLC it was 72.7%; with NCI-H460 lung, 57.8%; in the experiment with HOP-92 NSCLC, 15.8%. Besides, the growth is 40.4% in the experiment with NCI-H522 lung; 74.8% in the experiment on A549/ATCC NSCLC; 79.9% in the experiment on 786-0 renal; 97.2% with COLO 205 colon; 88.7% with DU-145 prostate; 19.8% in the experiment on K-562 leukemia. Besides, the growth in the experiment on MALME-3M melanoma is 93.4%; in the experiment with MDA-MB-231 breast, 65.6%; in the experiment on RXF 393 renal it was 74.8%; in the experiment on SF-268 CNS, 68%; in the experiment with SF-295 CNS, 45.7%; in the experiment on SF-539 CNS, 82.4%. Besides, the growth in the experiment with UACC-257 melanoma was 98.1%; with M14 melanoma, 77.8%.
Take `C=CCSc1nnc(NC(=O)CCl)s1`: the growth was 93.6% with NCI-H23 lung; 88.8% in the experiment with NCI-H226 lung; 101% in the experiment with NCI-H322M lung; 109% with HOP-62 NSCLC; 99.9% in the experiment with NCI-H460 lung; 112% with HOP-92 NSCLC. Besides, the growth is 85.3% in the experiment on NCI-H522 lung; 95.2% in the experiment on A549/ATCC NSCLC; 101% in the experiment on 786-0 renal; 122% in the experiment with COLO 205 colon; 87.4% in the experiment on DU-145 prostate; 87.7% with K-562 leukemia. In addition, the growth with MALME-3M melanoma was 73.8%; in the experiment on MDA-MB-231 breast, 89.6%; with RXF 393 renal it was 97.5%; in the experiment with SF-268 CNS it was 91.9%; with SF-295 CNS, 101%; in the experiment with SF-539 CNS, 101%. Besides, the growth with UACC-257 melanoma is 79.1%; with M14 melanoma, 83.2%.
For the compound `O=C(Nc1ccccc1)Nc1ncnc2c1ncn2-c1ccc(Cl)cc1`, the growth was 88.5% in the experiment with NCI-H23 lung; 65% in the experiment with NCI-H226 lung; 79.3% with NCI-H322M lung; 75.4% in the experiment on HOP-62 NSCLC; 46.3% with NCI-H460 lung; 97.3% with HOP-92 NSCLC. Moreover, the growth is 85.4% in the experiment on NCI-H522 lung; 83.7% with A549/ATCC NSCLC; 46.9% with 786-0 renal; 86.8% in the experiment on COLO 205 colon; 96.3% with DU-145 prostate; 99.6% with K-562 leukemia. The growth in the experiment on MALME-3M melanoma is 71.9%; in the experiment on MDA-MB-231 breast, 80.8%; in the experiment on RXF 393 renal, 91.7%; in the experiment on SF-268 CNS, 97.1%; in the experiment with SF-295 CNS, 76.4%; in the experiment on SF-539 CNS, 107%. Further, the growth with UACC-257 melanoma is 109%; in the experiment on M14 melanoma, 98.9%.
For the compound `OCCn1cc(-c2nc(-c3c[nH]c4ncccc34)cs2)c2ccccc21`, the growth in the experiment with NCI-H23 lung was 71.9%; in the experiment with NCI-H226 lung, 58%; with NCI-H322M lung, 74.8%; with HOP-62 NSCLC it was 74.7%; in the experiment with NCI-H460 lung, 78.6%; with HOP-92 NSCLC it was 58%. In addition, the growth is 58.6% in the experiment with NCI-H522 lung; 77.5% in the experiment with A549/ATCC NSCLC; 95.1% in the experiment with 786-0 renal; 85.9% with COLO 205 colon; 93.5% in the experiment with DU-145 prostate; 54.2% in the experiment with K-562 leukemia. The growth in the experiment with MALME-3M melanoma is 115%; with MDA-MB-231 breast, 66.4%; in the experiment with RXF 393 renal, 82.4%; in the experiment with SF-268 CNS, 84.1%; with SF-295 CNS, 81.1%; in the experiment on SF-539 CNS, 88.5%. Further, the growth is 93.1% with UACC-257 melanoma and 97.7% in the experiment on M14 melanoma.
In the case of `CCOC(=O)c1cc(C(=O)c2cc(OC)c(OC)c(OC)c2)n2ncccc12`, the growth in the experiment with NCI-H23 lung was 38%; with NCI-H226 lung it was 29.6%; with NCI-H322M lung it was 48.1%; with HOP-62 NSCLC it was 32.2%; with NCI-H460 lung, 10.3%; in the experiment on HOP-92 NSCLC, 73.6%. The growth in the experiment with NCI-H522 lung is 34.8%; in the experiment on A549/ATCC NSCLC it was 24.1%; in the experiment with 786-0 renal, 26.5%; with COLO 205 colon, -24.7% (active); in the experiment with DU-145 prostate, 23.7%; with K-562 leukemia it was 10.9%. For the same compound, the growth in the experiment with MALME-3M melanoma was 44.9%; in the experiment with MDA-MB-231 breast it was 31.2%; in the experiment with RXF 393 renal, -4.2% (active); in the experiment on SF-268 CNS, 47.7%; in the experiment on SF-295 CNS, 13.6%; with SF-539 CNS, -12.3% (active). For the same compound, the growth with UACC-257 melanoma is 52.1%; with M14 melanoma, 3.88% (active).
As to `Oc1c(Br)cc(Br)c2ccc(Cn3cc(-c4ccccc4C(F)(F)F)nn3)nc12`, the growth with NCI-H23 lung was 106%; with NCI-H226 lung it was 98.6%; in the experiment on NCI-H322M lung, 104%; in the experiment on HOP-62 NSCLC, 103%; with NCI-H460 lung, 101%; in the experiment on HOP-92 NSCLC, 88.8%. Moreover, the growth with NCI-H522 lung is 24.6%; with A549/ATCC NSCLC, 99.6%; in the experiment with 786-0 renal, 105%; in the experiment on COLO 205 colon, 95.7%; with DU-145 prostate, 86%; in the experiment on K-562 leukemia it was 4.64% (active). Moreover, the growth in the experiment with MALME-3M melanoma was 89.6%; with MDA-MB-231 breast it was 109%; in the experiment on RXF 393 renal, 60.1%; in the experiment with SF-268 CNS it was 94.1%; in the experiment on SF-295 CNS it was 104%; in the experiment on SF-539 CNS, 97.3%. In addition, the growth in the experiment on UACC-257 melanoma is 79%; with M14 melanoma, 94.6%.

The record behind these values is PubChem BioAssay (NCI).
